# Screening results (PubChem BioAssay)
# Pf growth 96h: inhibits malaria parasite growth, 96 h | Potency, µM (titrated, usually from 28.7 µM), inactives show at the highest dose activity change, negative = inhibition, usual class: inhibitors | P. falciparum luciferase reporter growth, 96 h | AID 504834 | 320,000 tested, 6.9% active; active = well fitted inhibition curve with a large enough effect; inconclusive = small, poorly fitted or top-dose-only effect, or another doubt; inactive = no such curve, though single readings can be large or run the other way; note: % is set by controls: 0 for no effect and ±100 for the full control effect
#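 P. falciparum expressing integrated firefly luciferase, in erythrocytes at 2% hematocrit, 0.05% parasitemia, incubated with compounds 96 h at 37 C, 5% CO2. Growth inhibition read as loss of luminescence; two-generation exposure targets delayed-death apicoplast inhibitors.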
# Pf growth 48h: P. falciparum growth inhibition at 48 hours (one generation) | P. falciparum luciferase growth in erythrocytes, 48 h | Potency, µM (titrated, usually from 28.7 µM), without a hit: top-dose activity change, negative = inhibition, usual class: inhibitors | 310,000 tested, 5.9% active; active = well fitted inhibition curve with a large enough effect; inconclusive = small, poorly fitted or top-dose-only effect, or another doubt; inactive = no such curve, though single readings can be large or run the other way; note: % is set by controls: 0 for no effect and ±100 for the full control effect
#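 Read-out is firefly luciferase luminescence from an integrated reporter in P. falciparum, so falling signal marks reduced parasite growth. Infected erythrocytes were at 2% hematocrit and 0.1% parasitemia (final) in Albumax-supplemented RPMI 1640.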
# NS1 function inh: influenza NS1 inhibition; AID 2326; 270,000 tested, 0.4% active; Potency, µM (doses to about 46.1 µM), for inactives: top-dose activity, positive = more growth; note: actives are rising curves; nearly all actives have a fitted effect of over 50% in size
#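 Growth recovery, yeast-based: influenza A NS1 expressed in S. cerevisiae causes slow growth, and suppressors are detected by OD600. The parent strain without NS1 is used as positive control.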
# SARS PLP yeast: inhibitors of SARS-CoV papain-like protease in yeast. AID 485353. 330,000 tested, 0.19% active. S. cerevisiae expressing SARS-CoV PLpro, growth rescue. Potency, µM (series often up to 32.9 µM), without a hit: at the highest dose activity, positive = growth rescue, usual class: activators; note: 0% is about no effect; nearly all actives have a fitted effect of over 55% in size
# RE007 growth inh: less growth of the S. pombe RE007 Vpr strain. S. pombe RE007 Vpr strain, BacTiter-Glo ATP luminescence, 24 h. Potency, µM (top dose mostly 92.2 µM), without a hit: at the top dose activity change, negative = less growth, most hits filed as inhibitors. 360,000 tested, 0.21% active. AID 651644; active = well fitted falling curve with a large enough effect; inconclusive = small, poorly fitted or top-dose-only effect; inactive = no such curve, though single readings can be large or run the other way; note: % is set by controls: 0 for no effect and ±100 for the full control effect; nearly all actives have a fitted effect of over 50% in size
#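 Fission yeast strain RE007, carrying one chromosomally integrated HIV-1 vpr copy, was seeded at OD 0.01 in PMG+AL medium with 23 nL pinned compound. After 24 h at 30 °C and 99% humidity, viability was read by BacTiter-Glo luminescence.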
# * = called active by the depositor; u = inconclusive; x = no result shown; [ ] = remark or other dose. Most compounds without a hit are left out; they make up all but 9.5% or so of the library. Unless noted, calls come from the whole dose curve. Potency is the fitted concentration of half-maximal effect.
SMILES,Pf growth 96h,Pf growth 48h,NS1 function inh,SARS PLP yeast,RE007 growth inh
Cc1sc(NC(=O)CSc2nnc(N)s2)c(C#N)c1C,21%,23%,15%,0%,11%
Cc1ccc(NC(=O)CCl)cc1S(=O)(=O)N1CCCCCC1,9.3µM*,-6%,x,9%,1%
O=C1NCN(c2ccccc2)C12CCN(CC1COc3ccccc3O1)CC2 (stereo unspecified),-11%,u,-6%,x,x
CC(=O)OC1=CC2=CC[C@H]3[C@H]4CCC(=O)[C@@]4(C)CC(=O)[C@]3(S)[C@]2(C)CC1,x,x,0%,x,x
CCOC(=O)C1CCN(C2CCN(C(=O)c3oc4c(F)cccc4c3C)CC2)CC1,u,8.3µM*,6%,17%,-11%
O=C1C2C(c3ccccc3)C=CC(c3ccccc3)C2C(=O)N1c1ccccn1 (stereo unspecified),1.3µM*,33%,-29%,-6%,-2%
Nc1cc(=O)[nH]c(=O)n1CCc1ccccc1,u,u,u,11%,8%
CC(C)(C)c1ccccc1OCCCCCn1ccnc1,5.9µM*,12µM*,-4%,-3%,-10%
O=C(O)CCn1c(SCCOc2ccccc2)nc2ccccc21,12µM*,17%,-16%,1%,-6%
COc1cc(OC)c(NC(=O)c2ccccc2F)cc1Cl,9%,18%,x,0%,0%
Cc1onc(-c2c(Cl)cccc2Cl)c1COC(=O)c1ccc([N+](=O)[O-])cc1,u,u,6%,1%,-4%
COc1cc2c(cc1OC)C1O[C@](c3ccsc3)(C2)Oc2c1c(=O)oc1ccc(F)cc21,u,1.5µM*,u,5%[6.58 µM],x
CC1CCN(S(=O)(=O)c2ccc(NC(=O)CN3CCCC(C)C3)cc2)CC1 (stereo unspecified),12µM*,x,-1%,-4%,21%
Cc1csc(=O)n1CC(=O)OCC(=O)NC(C)c1ccc(F)cc1 (stereo unspecified),-1%,-22%,x,-2%,-8%
COc1ccc(/C(O)=C2/C(=O)C(=O)N(c3ccccn3)C2c2ccc(F)cc2)cc1 (stereo unspecified),6.6µM*,-12%,2%,-1%,-10%
O=C(N1CCOCC1)N1CCN(C(c2ccccc2)c2ccccc2)CC1,u,-20%,-16%,2%,5%
CC(NC(=O)CCNS(=O)(=O)c1cccc2nsnc12)c1ccccc1 (stereo unspecified),2.9µM*,7%,-3%,2%,-4%
O=C(N1CCCCC1)N1CCN(C(c2ccccc2)c2ccccc2)CC1,8.3µM*,x,-21%,-12%,16%
O=C(Nc1ccc(S(=O)(=O)N2CCCC2)cc1)c1ccc(F)cc1,x,x,x,x,6%
CCOC(=O)c1ccccc1NC1c2ccccc2C(=O)N1c1cc(C)ccn1 (stereo unspecified),u,x,4%,-12%,-8%
COc1cc(OC)c(CN2CCCCCCC2)cc1Br,13µM*,x,4%,-2%,-20%
CCc1nc(SCc2ccc(OCC(C)C)cc2)n[nH]1,10µM*,45%,-141%,-16%,-12%
O=C(O)/C=C\C(=O)Nc1cccc2c1-c1ccccc1C2=O,x,x,6%,x,x
NC(=O)C1CCN(C(=O)c2ccc(NS(=O)(=O)c3ccc(Br)s3)cc2)CC1,11%,34%,x,1%,7%
CN1CCN(CCCNN)CC1,x,x,2%,x,x
SMILES,Pf growth 96h,Pf growth 48h,NS1 function inh,SARS PLP yeast,RE007 growth inh
CCCC(=O)N/C(N)=N/c1nc(C)c2cc(C)ccc2n1,2.6µM*,2.6µM*,-3%,-1%,-10%
CC(C)(SCc1ccccc1)[C@H](N)C(=O)O,x,x,3%,x,x
CCOC(=O)C1CCN(C2CCN(C(=O)c3oc4c(C)c(C)ccc4c3C)CC2)CC1,-15%,13µM*,3%,25%,3%
COc1ccc(NC(=O)c2ccc(Cl)nc2)cc1S(=O)(=O)N1CCOCC1,12µM*,u,x,0%,16%
O=C(Nc1ccccc1C(=O)NC1CC1)c1ccc([N+](=O)[O-])o1,10µM*,u,x,-3%,5%
COC(=O)c1cc2ccsc2n1Cc1cccc(F)c1,u,-1%,-7%,-26%,-14%
Cc1cc(C)cc(NC(=S)NCC2CCN(C(C)c3ccccc3)C2)c1 (stereo unspecified),5.2µM*,u,x,-2%,-3%
O=C1C[C@@H]2c3c(cccc3CN1Cc1ccc(Br)cc1)C[C@@H](O)[C@H]2O,x,x,x,x,-14%
CC(NC(=O)C1CCC(C(C)(C)C)CC1)C(c1ccccc1)N1CCOCC1 (stereo unspecified),10µM*,u,x,0%,2%
N#C/C(=N\Nc1ccc(S(=O)(=O)N2CCOCC2)cc1)C(N)=S,u,15µM*,-1%,0%,35%
Cc1ccccc1-c1cc(=O)c2ccccc2o1,x,x,x,-8%,-30%
CC1(c2ccccc2)NC(=O)N(CC(=O)Nc2nnc(C3CC3)s2)C1=O (stereo unspecified),22%,-12%,1%,-3%,-10%
COc1ccc(OCCSc2nc3ccccc3n2CCC(=O)O)cc1,11%,-7%,6%,8%,5%
Cc1ccc(NS(=O)(=O)c2ccc3c(c2)NC(=O)C(C)C(=O)N3)c(Cl)c1 (stereo unspecified),10%,7%,0%,-1%,0%
COC(=O)c1cc2ccsc2n1Cc1ccccc1F,12µM*,22%,13%,-54%,3%
CCOC(=O)N1CCN(C(=O)c2cc3cc(OC)c(OC)cc3[nH]2)CC1,7%,7%,0%,-1%,-8%
CCN1CCN(c2sc(S(=O)(=O)CC)nc2S(=O)(=O)c2ccc(Cl)cc2)CC1,x,x,x,x,-2%
COc1cc(/C=N\NC(=O)c2ccc(-c3ccccc3)cc2)cc(OC)c1O,11%,9.3µM*,20%,-2%,-10%
COc1cccc(NS(=O)(=O)c2ccc3[nH]cc(C(=O)NCCN4CCOCC4)c(=O)c3c2)c1,7%,13µM*,3%,-3%,-12%
O=C(c1ccc(NC(=O)C(c2ccccc2)c2ccccc2)cc1)c1ccc(C(=O)O)c(C(=O)O)c1,u,57%,u,1%,-8%
O=C(c1cccc(C(F)(F)F)c1)N1CCOc2ccccc21,1%,13µM*,1%,0%,-8%
O=C(NCc1ccco1)c1sc2cc(F)ccc2c1Cl,15µM*,111%,-6%,-36%,-14%
O=C(OCc1cccc([N+](=O)[O-])c1)c1ccc2ccccc2n1,27%,82%,x,-1%,-6%
COc1cc(/C=C/c2ccc3cccc(OC)c3n2)c(OC(C)=O)c([N+](=O)[O-])c1,u,x,-2%,-19%,-14%
CCN1CCN(c2nc(-c3ccccc3)c3ccccc3n2)CC1,-21%,-11%,0%,0%,-12%
CCS(=O)(=O)N1CCN(C(C)CCc2ccccc2)CC1 (stereo unspecified),3.3µM*,-6%,7%,-4%,-3%
